For 36 molecules, composite z-score results are on record in PubChem BioAssay.

SMILES strings stand for the structures. A number with no mark means an inactive call.

The subject of the assay is XIP peptide (Xip251-270) binding. The assay is described as follows: small-molecule binders of XIP peptide, primary screen, biochemical, small-molecule microarray, fluorescence 635/667 nm, 0.1 µg/mL protein (AID 1182). Conditions: fluorescent protein binding, 635 nm, higher = more signal, called active from +8 up or from −8 down.
For the molecule `C[C@@H](c1ccccc1)N1C(=O)[C@H]2[C@H]3[C@H](O)[C@H](O)CC(=NO[C@@H]4O[C@H](CO)[C@@H](O)[C@H](O)[C@H]4O)[C@@H]3CC[C@H]2C1=O`, the composite z-score is -0.0769. Turning to `Cn1c(=O)n2n(c1=O)[C@H]1[C@H](O)[C@@H]3O[C@@H]3C(=NOCc3ccccc3)[C@H]1CC2`, the composite z-score is 0.899. For `COC(=O)CC=C[C@@H](C)[C@@H](C=NO[C@@H]1O[C@H](COC(C)=O)[C@@H](OC(C)=O)[C@H](OC(C)=O)[C@H]1OC(C)=O)OC`, the composite z-score was -0.865.

Take `CCN1C(=O)[C@H]2[C@H]3[C@H](O)[C@H](O)CC(=NOC[C@H]4O[C@H](c5ccccc5)C=C[C@@H]4Oc4ccc(OC)cc4)[C@@H]3CC[C@H]2C1=O`: the composite z-score was 0.432. Next, `COC(=O)CC=C[C@@H](C)[C@@H](C=NOCC[C@@H]1C=C[C@H](OC(C)=O)[C@@H](COC(C)=O)O1)NS(=O)(=O)c1ccc(C)cc1`: 0.412; `CC(C)CON=C1C[C@@H](O)[C@@H](O)[C@@H]2[C@@H]3C(=O)N(C4CCCCC4)C(=O)[C@@H]3CC[C@H]12`: 0.273.

With `CCOC(=O)[C@H](Cc1ccccc1)NC(=O)CCC1CC(OC(=O)NCCc2ccc(F)cc2)CC2(CCCC(COC(=O)NCCc3ccccc3OC)O2)O1` (stereo partly specified), the composite z-score was -0.157. For `CC(C)CON=C1C[C@@H](O)[C@@H](O)[C@@H]2[C@@H]3C(=O)N(c4cccc(Oc5ccccc5)c4)C(=O)[C@@H]3CC[C@@H]12`, the composite z-score was -0.347. With `CC(C)CON=C1C[C@@H](O)[C@@H](O)[C@@H]2[C@@H]3C(=O)N(C(C)(C)C)C(=O)[C@@H]3CC[C@H]12`, the composite z-score is 1.9. Turning to `COc1ccc(O[C@@H]2[C@H](O)CO[C@H]2C=Cc2ccccc2)cc1`, the composite z-score is 0.266. On to `O=C(NN=C1C[C@@H](O)[C@@H](O)[C@@H]2[C@@H]3C(=O)N(Cc4ccccc4)C(=O)[C@@H]3CC[C@@H]12)OCc1ccccc1`, for which the composite z-score is -0.0255. Consider `CCC(=O)[C@@]1(O)C(=O)N2C(=C3C(=O)OCC[C@@H]31)N(Cc1ccccc1)C(C)=C(C(=O)OC)[C@H]2c1ccccc1`, for which the composite z-score was -0.0955. With `CO[C@H]1COC(=O)CCC[C@@H](C)[C@H](OC)COC(=O)[C@@H]2CCCN2C(=O)CC=C[C@@H]1C`, the composite z-score is 0.0072. Take `CCCNC(=O)OC[C@H]1O[C@H](CCON=C(C)CCN2CCCc3nc(C)c(C)cc32)C=C[C@@H]1Oc1ccc(OC)cc1`: the composite z-score is -0.0364. Next, `COc1ccc(COC(=O)NN=C2C[C@@H](O)[C@@H](O)[C@@H]3[C@@H]4C(=O)N(C5CCCCC5)C(=O)[C@@H]4CC[C@H]23)cc1`: -0.252; `CC(C)CON=C1C[C@@H](O)[C@@H](O)[C@@H]2[C@@H]3C(=O)N(Cc4ccc5c(c4)OCO5)C(=O)[C@@H]3CC[C@H]12`: 0.798; `CON=CC[C@@H]1C=C[C@H](OC(C)=O)[C@@H](COC(C)=O)O1`: 0.726. For the molecule `CO[C@H]1COC(=O)CC=C[C@H](C)[C@@H](OC)COC(=O)[C@@H](C)NC(=O)CC=C[C@@H]1C`, the composite z-score is -0.303.

For the molecule `CC(=O)OC[C@H]1O[C@H](CC=NO[C@H](C)c2cn([C@H](CO)Cc3ccccc3)nn2)C=C[C@@H]1OC(C)=O`, the composite z-score was 0.364. Take `CC(C)=CCCC(C)=CCON=C1C[C@@H](O)[C@@H](O)[C@@H]2[C@@H]3C(=O)N(c4ccc(F)cc4F)C(=O)[C@@H]3CC[C@@H]12`: the composite z-score is -0.0619. `COC(=O)CC=C[C@H](C)[C@@H](OCc1cccc(Br)c1)[C@@H](C)[C@H](OC)C1CCCCC1`: the composite z-score is 0.685.

Take `COC(=O)[C@H](C)NC(=O)CCC1CC(OC(=O)NCc2cccc3ccccc23)CC2(CCCC(COC(=O)NCC(c3ccccc3)c3ccccc3)O2)O1` (stereo partly specified): the composite z-score is 0.519.

`C#CCCCON=C1C[C@@H](O)[C@@H](O)[C@@H]2[C@@H]3C(=O)N(Cc4ccccc4)C(=O)[C@@H]3CC[C@@H]12`: the composite z-score was -0.186. To `COC(=O)[C@H](C)NC(=O)CCC1CC(OC(=O)NCCc2ccc(F)cc2)CC2(CCCC(COC(=O)NCc3cccc(C(F)(F)F)c3)O2)O1` (stereo partly specified) belongs 0.64; to `CCc1cc2c(nc1CC)CCN(CCC(C)=NO[C@H](C)c1cn([C@H](CO)Cc3ccccc3)nn1)C2`, 0.076; to `Cc1cc2c(nc1C)CCCN2CC(O)CN1CCCc2nc(C)c(C)cc21`, 0.6. For the molecule `CO[C@@H]1COC(=O)[C@H](CCSC)NC(=O)CC=C[C@@H](C)COC(=O)CCC[C@H]1C`, the composite z-score was 1.2. `O=C1[C@H]2[C@H]3[C@H](O)[C@H](O)CC(=NOCc4ccccc4)[C@@H]3CC[C@H]2C(=O)N1Cc1ccc2c(c1)OCO2`: the composite z-score was 0.135. With `CCOC(=O)[C@H](CC(C)C)NC(=O)CCC1CC(OC(=O)NCCc2ccc(F)cc2)CC2(CCCC(COC(=O)NCCOc3ccccc3)O2)O1` (stereo partly specified), the composite z-score is 0.679. Take `COC(=O)CC=C[C@@H](C)[C@@H](C=NO[C@@H](C)c1cn([C@H](CO)Cc2ccccc2)nn1)NS(=O)(=O)c1ccc(C)cc1`: the composite z-score is -0.294. To `O=C(NN=C1C[C@@H](O)[C@@H](O)[C@@H]2[C@@H]3C(=O)N(C[C@@H]4CCCO4)C(=O)[C@@H]3CC[C@@H]12)OCc1ccccc1` belongs 1.77. `C#CCCCON=C1C[C@@H](O)[C@@H](O)[C@@H]2[C@@H]3C(=O)N(c4cccc(Oc5ccccc5)c4)C(=O)[C@@H]3CC[C@H]12`: the composite z-score is 0.332.

For `COc1ccc(O[C@H]2C=C[C@@H](c3ccccc3)O[C@@H]2COC(=O)CCC(C)=NO[C@@H]2O[C@H](COC(C)=O)[C@@H](OC(C)=O)[C@H](OC(C)=O)[C@H]2OC(C)=O)cc1`, the composite z-score is 0.427.

On to `COc1cc(O)c(C(=O)C=Cc2ccc3c(c2)OCO3)c(OC)c1`, for which the composite z-score was -0.156.

For the molecule `C#CCCCON=C1C[C@@H](O)[C@@H](O)[C@@H]2[C@@H]3C(=O)N(C(C)(C)C)C(=O)[C@@H]3CC[C@H]12`, the composite z-score was -0.217. For `CCOC(=O)[C@H](CC(C)C)NC(=O)CCC1CC(OC(=O)NCCc2ccc(F)cc2)CC2(CCCC(COC(=O)NCCC(C)C)O2)O1` (stereo partly specified), the composite z-score is -0.0575.
